# Screening data as filed in PubChem.
# PLK1 PBD block: qHTS for Inhibitors of PLK1-PDB (polo-like kinase 1 - polo-box domain): Primary Screen; Serine/threonine-protein kinase PLK1 (Homo sapiens), P53350; Plk1 PBD binding of FITC phosphopeptide, fluorescence polarization; Potency, µM, for inactives: max response, negative = inhibition, actives largely listed as inhibitors; hit rate 2.8% among 360,000; AID 720504, 2013; further: potency means the concentration at half of the fitted maximal effect; series mostly up to about 57 µM; on the % scale 0 is the no-effect control and ±100 the full control effect; nearly all actives have a fitted effect of over 65% in size
# Vif-APOBEC3F blk: qHTS for Inhibitors of Vif-A3F Interactions: qHTS. HeLa A3F-eYFP + Vif (tagged APOBEC3F with the HIV-1 protein that degrades it), YFP fluorescence increase. Potency, µM (doses to about 46.1 µM), for the others: at the highest dose activity, negative = active. hit rate 0.2% among 390,000; further: potency means the concentration at half of the fitted maximal effect; % of control where 0% means no effect; nearly all actives have a fitted effect of over 65% in size
#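 HeLa cells stably expressing Vif plus C-terminally eYFP-tagged A3F were seeded, incubated overnight at 37 deg C, dosed with compound, incubated overnight again at 37 deg C. Yellow fluorescence (Ex 488/Em 500-530) reported blocked Vif-mediated A3F-eYFP degradation.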
# Vif-APOBEC3G blk: qHTS for Inhibitors of Vif-A3G Interactions: qHTS | DNA dC->dU-editing enzyme APOBEC-3G (Homo sapiens), Q9HC16 | hit rate 0.076% among 410,000 | HeLa A3G-eYFP + Vif (tagged APOBEC3G with the HIV-1 protein that degrades it), YFP fluorescence, overnight | Potency, µM (highest dose often 46.1 µM), without a hit: at the top dose activity, negative = active, most hits filed as inhibitors | AID 602310, 2012; further: potency means the concentration at half of the fitted maximal effect; on the % scale 0 is the no-effect control and ±100 the full control effect; nearly all actives have a fitted effect of over 60% in size
#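 HeLa cells stably expressing Vif and C-terminally eYFP-tagged A3G, seeded overnight at 37 deg C, then exposed to compound by pintool overnight at 37 deg C. Rise in yellow fluorescence (Ex 488/Em 500-530, Acumen) marks blocked Vif-driven A3G degradation.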
# TSHR antagonist: Antagonists of the Thyroid Stimulating Hormone Receptor: HTS campaign; Thyrotropin receptor (Homo sapiens), P16473; activity change, negative = inhibition, % at 11.5 µM; hit rate 0.2% among 330,000; TSHR-expressing cells, TSH-stimulated cAMP HTRF, 2 h; hits give low values; AID 504810, 2011;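 active means activity change below a set negative limit, meaning inhibition stronger than a set level, cut at about -70% in these data; inconclusive means activity change between two set negative limits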; further: on the % scale 0 is the no-effect control and ±100 the full control effect
# Target sequence (P16473 whole entry, looked up): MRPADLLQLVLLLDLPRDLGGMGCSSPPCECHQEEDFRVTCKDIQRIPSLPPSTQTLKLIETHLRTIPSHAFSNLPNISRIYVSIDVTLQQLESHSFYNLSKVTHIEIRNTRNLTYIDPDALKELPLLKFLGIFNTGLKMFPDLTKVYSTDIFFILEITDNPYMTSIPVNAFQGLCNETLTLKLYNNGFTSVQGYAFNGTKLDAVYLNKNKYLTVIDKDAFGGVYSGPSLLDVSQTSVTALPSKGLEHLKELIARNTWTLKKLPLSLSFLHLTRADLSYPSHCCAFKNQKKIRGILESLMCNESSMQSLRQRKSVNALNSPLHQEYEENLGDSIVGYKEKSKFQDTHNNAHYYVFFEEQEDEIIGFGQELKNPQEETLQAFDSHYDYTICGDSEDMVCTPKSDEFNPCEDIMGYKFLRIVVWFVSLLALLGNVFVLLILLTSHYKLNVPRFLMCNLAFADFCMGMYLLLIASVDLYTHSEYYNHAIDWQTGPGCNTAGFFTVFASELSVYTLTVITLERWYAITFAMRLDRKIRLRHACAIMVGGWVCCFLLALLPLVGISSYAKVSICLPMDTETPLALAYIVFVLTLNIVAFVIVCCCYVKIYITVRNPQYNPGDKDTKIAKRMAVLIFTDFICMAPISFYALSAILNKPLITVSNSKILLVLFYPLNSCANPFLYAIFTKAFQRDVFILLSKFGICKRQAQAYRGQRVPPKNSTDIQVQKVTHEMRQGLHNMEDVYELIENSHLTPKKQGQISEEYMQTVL
#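 TSHR-expressing cells were treated with compounds, then stimulated with TSH at EC80 (4nM final) for 2 hours at 37 deg C. Cellular cAMP was measured by HTRF competition between lysate cAMP and cAMP-d2 for a cryptate-labelled anti-cAMP antibody.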
# VDR inhibitor: Inhibitors of the vitamin D receptor (VDR): qHTS | Vitamin D3 receptor (Homo sapiens), P11473 | VDR-SRC2-3 peptide fluorescence polarization, 2 h | Potency, µM, for inactives: max response, negative = inhibition, hits mostly inhibitors | hit rate 0.93% among 400,000 | AID 504847, 2011; further: potency means the concentration at half of the fitted maximal effect; on the % scale 0 is the no-effect control and ±100 the full control effect
#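 The screen uses fluorescence polarization to detect compounds that interfere with recruitment of the SRC2-3 coactivator peptide to VDR; plates are read after 2 h at room temperature.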
# Numbers without * were called inactive; ? = inconclusive; nt = no result given; ! = not active in a repeat. The list is not random: actives were taken first. Their share in the collection is about 3.1%. Unless noted, the call rests on the fitted dose curve; in most records, active means well fitted curve in the direction sought with a large enough effect; inconclusive means small, poorly fitted or top-dose-only effect, or another doubt; inactive means no such curve, though single readings can be large; an effect the other way counts as inactive or inconclusive.
SMILES,PLK1 PBD block,Vif-APOBEC3F blk,Vif-APOBEC3G blk,TSHR antagonist,VDR inhibitor
O=c1nc(SCc2c(F)cccc2Cl)nc(-c2ccc(Cl)cc2)[nH]1,21µM*,2%,-4%,-3,-3%
CC(=O)N1CCN(c2ccc(NC(=O)c3ccccc3Cl)cc2)CC1,21µM*,-2%,-9%,5,-13%
Cc1ccc2[nH]c(=O)c(CN(CCO)Cc3nnnn3Cc3ccccc3)cc2c1,nt,nt,-4%,nt,-18%
Cc1ccc2c(c1)C(=O)C(=O)N2CC1COc2ccccc2O1 (configuration not stated),?,19%,-16%,2,71µM*
CC(C)=CC1C(CO)C1(C)C (configuration not stated),nt,nt,nt,nt,5%
O=C(CN1C(=O)N/C(=C\c2ccccc2OCc2ccc(C(=O)O)cc2)C1=O)Nc1ccccc1F,?,-1%,2%,-10,-6%
CCc1cccc2c(C(=S)N3CCCC3)c[nH]c12,-14%,0%,1%,19,-7%
COC(=O)c1ccccc1NC(=O)c1ccc(COc2ccccc2)o1,-23%,nt,0%,nt,5%
CC1=NOC2(C1)N(C)c1ccccc1C2(C)C (configuration not stated),-7%,-7%,2%,31,3%
O=C(Nc1ncnc2nc[nH]c12)c1ccccc1,nt,nt,-1%,nt,9%
O=C1CC(c2ccccc2)CC(O)=C1C=Nc1ccccc1 (configuration not stated),24µM*,-5%,-4%,9,-1%
Cc1ccc(C(=O)NNC(=O)CSc2nc(N)cc(N)n2)cc1,27µM*,2%,0%,4,0%
CCCN(CCC)C(=O)Cn1c(=O)n(-c2ccc(C)c(C)c2)c(=O)c2c3c(sc21)CCCCC3,nt,-3%,-4%,nt,3%
CC(Cl)C(=O)c1ccc2c(c1)CCN2C(=O)C1CC1 (configuration not stated),19µM*,0%,-13%,-5,29%
N/C(Cc1cccc2ccccc12)=N\OC(=O)c1ccc2c(c1)OCO2,24µM*,-4%,4%,-3,?
Cc1cc(-c2nnc(SCC(=O)Nc3ccccc3C(F)(F)F)n2N)n[nH]1,6µM*,-8%,2%,-2,?
CC[C@H](C)[C@H](NC(=O)[C@H](CO)NC(=O)[C@H](CC(C)C)NC(=O)[C@H](CO)NC(=O)[C@@H]1CCCN1C(=O)[C@H](CC(N)=O)NC(=O)[C@@H](N)CC(=O)O)C(=O)N[C@@H](CC(=O)O)C(=O)N[C@@H](CC(C)C)C(=O)N[C@H](C(=O)N[C@@H](Cc1ccccc1)C(=O)N[C@@H](Cc1cnc[nH]1)C(=O)N[C@@H](CC(C)C)C(=O)N[C@@H](CC(C)C)C(=O)N[C@@H](CCCNC(=N)N)C(=O)N[C@H](C(=O)N[C@@H](CC(C)C)C(=O)N[C@@H](CC(C)C)C(=O)N[C@@H](CCC(=O)O)C(=O)N[C@@H](CC(C)C)C(=O)N[C@@H](C)C(=O)N[C@@H](CCCNC(=N)N)C(=O)N[C@H](C(=O)N[C@@H](CCC(N)=O)C(=O)N[C@@H](CO)C(=O)N[C@@H](CCC(N)=O)C(=O)N[C@@H](CCCNC(=N)N)C(=O)N[C@@H](CCC(=O)O)C(=O)N[C@@H](CCCNC(=N)N)C(=O)N[C@@H](C)C(=O)N[C@@H](CCC(=O)O)C(=O)N[C@@H](CCC(N)=O)C(=O)N[C@@H](CC(N)=O)C(=O)N[C@@H](CCCNC(=N)N)C(=O)N[C@H](C(=O)N[C@H](C(=O)N[C@@H](Cc1ccccc1)C(=O)N[C@@H](CC(=O)O)C(=O)N[C@@H](CO)C(=O)N[C@H](C(N)=O)C(C)C)[C@@H](C)CC)[C@@H](C)CC)[C@@H](C)O)[C@@H](C)O)[C@@H](C)O,nt,nt,nt,nt,-2%
CSc1nc(=O)[nH]c2nc[nH]c12,nt,nt,0%,nt,-18%
COc1ccc2[nH]cc(CCNc3ncnc4ccc(-c5c(C)noc5C)cc34)c2c1,nt,nt,nt,nt,-6%
CC1(C)OC(=O)C2(Cc3cc([N+](=O)[O-])ccc3N3CCCCCC32)C(=O)O1 (configuration not stated),nt,nt,2%,nt,-7%
O=C(Nc1ccc(S(=O)(=O)Nc2ncccn2)cc1)c1ccccc1NS(=O)(=O)c1ccc(F)cc1,-7%,2%,10%,2,-7%
C/C(CC(=O)Nc1ccc(N(C)C)cc1)=N\NC(=O)c1ccc(Cl)cc1Cl,2%,-4%,-2%,-14,-4%
O=Cc1cc2c3c(c1)CCCN3CCC2,nt,nt,-1%,nt,nt
O=C(CCl)c1ccc(Cc2ncc(C(F)(F)F)cc2Cl)s1,2.4µM*,-12%,-11%,5,?
O=C(NCC(=O)N(CCN1CCOCC1)C(C(=O)NC1CCCC1)c1cccnc1)c1cccs1 (configuration not stated),-2%,-2%,-1%,-3,9%
SMILES,PLK1 PBD block,Vif-APOBEC3F blk,Vif-APOBEC3G blk,TSHR antagonist,VDR inhibitor
O=C(c1cc(Br)ccc1Cl)N1CCN(c2ncccn2)CC1,30µM*,2%,-9%,3,?
OCCC1CN(Cc2c(O)ccc3ccccc23)CCN1CCc1ccccc1 (configuration not stated),24µM*,3%,-4%,-14,?
COc1ccc2nc(NC(=S)NC(=O)c3ccco3)sc2c1,-8%,10µM*,0%,-12,-13%
C[C@@H]1CCC2[C@](C)(CO)[C@@H](O)CC[C@]2(C)[C@]12CCC(CO)(CCO)O2 (some centres not stated),nt,nt,nt,nt,-2%
Cc1ccc(C)c(Cn2c(=O)n(CC3CCC(C(=O)N4CCOCC4)CC3)c(=O)c3sccc32)c1 (configuration not stated),nt,-6%,-24%,nt,-8%
Cc1cccc(C(=O)Nc2nnc(S(=O)(=O)N(C)Cc3ccco3)s2)c1,?,-3%,4%,-19,89µM*!
CCCOC(=O)CSc1nc(N)c(C#N)c(-c2ccco2)c1C#N,-1%,-3%,-2%,nt,4%
C[n+]1c(/C=C/c2ccc(N)cc2)sc2ccccc21,nt,nt,2%,nt,nt
NC(=O)C1=C(c2ccccc2)c2ccccc2C1=O,4.2µM*,-9%,-11%,nt,40µM*
C=CCc1cc(/C=C/c2nc(O)c([N+](=O)[O-])c(=O)[nH]2)cc(OC)c1O,-21%,-14%,3%,-6,79µM*
O=C(N/N=C/c1ccccc1Cl)c1nc2ccc([N+](=O)[O-])cc2c(=O)[nH]1,24µM*,?,0%,7,?
Cc1nn2c(-c3cccc(NC(=O)CSc4nc5ccccc5o4)c3)nnc2c2ccccc12,24µM*,3%,-14%,-2,-14%
O=C(O)C(S)C(S)C(=O)O (configuration not stated),8.4µM*,-5%,-2%,nt,?
Cc1ccccc1S(=O)(=O)Cc1ccc(C(=O)NCc2ccco2)o1,24µM*,-2%,-5%,-18,?
CS(=O)(=O)N(CC(=O)Nc1ccc(F)cc1F)C1CCCCC1,-7%,0%,0%,0,-14%
Cc1oc(-c2ccccc2F)nc1CSCC(=O)NC1CCC(C)CC1 (configuration not stated),-4%,-6%,0%,3,-4%
Fc1ccc(SCCc2ccncc2)cc1,24µM*,-4%,0%,-2,?
O=c1nc2s/c(=C\c3ccco3)c(=O)n2nc1Cc1ccc(F)cc1,-23%,4%,-2%,-14,?
COc1ccccc1NC(=O)NC1(C(=O)N2CCCCC2)CCCCC1,-11%,15%,5%,-75*,-7%
CCOc1ccc(C2C=C(c3ccc(C)cc3)Nc3nnnn32)cc1 (configuration not stated),27µM*,-12%,-14%,-9,0%
CCc1ccc(S(=O)(=O)c2nnn3c2nc(NCCNC(C)=O)c2cc(Cl)ccc23)cc1,nt,-11%,1%,nt,0%
Cc1nn(-c2ccccc2)c(Cl)c1/C=C(/CC(=O)O)c1nc2ccccc2s1,-11%,-4%,3%,nt,3%
COc1ccc(NC(=O)CSc2nnc(-c3ccccc3C)n2N)cc1,21µM*,-1%,1%,3,?
O=C(c1ccc(Cl)cc1)C(CN1CCCC1)c1ccccc1 (configuration not stated),0%,-19%,?,-5,25µM*
CCNS(=O)(=O)c1ccc(NC(=S)NCC2CCCO2)cc1 (configuration not stated),24µM*,-15%,0%,31,?
